BaF3 tox – parental Ba/F3 viability inhibition as JAK2V617F counter-screen; CellTiter-Glo ATP luminescence; inhibition, % at 5.6 µM; 220,000 tested, 1.1% active; AID 1486;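 active = inhibition above a per-campaign cutoff, the mean inhibition of all tested compounds plus 3 SD, cut at about 27% in these data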
Ba/F3 V617F tox – loss of viability in JAK2V617F-driven Ba/F3 cells; AID 1446; inhibition, % at 5.6 µM; 220,000 tested, 1.1% active; Ba/F3 EpoR-JAK2V617F viability, ATP luminescence;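 active = inhibition above the campaign mean plus 3 SD over all tested compounds, cut at about 24% in these data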;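 also: cytokine-independent growth of Ba/F3 cells driven by EpoR plus mutant JAK2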
KLF5 inhibitor – inhibitors of KLF5 expression. DLD-1 KLF5 promoter-luciferase reporter, luminescence. AID 1700. 290,000 tested, 0.23% active. inhibition, % at 5 µM;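 active = inhibition above a per-plate limit of that plate's mean compound inhibition plus 3 SD, cut at about 60% in these data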;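 also: higher means less KLF5 promoter-driven luciferase light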
IEC-6 cytotox – counter-screen for KLF5 inhibitors: cytotoxicity in IEC-6 cells. IEC-6 cytotoxicity, luminescence viability. inhibition, % at 5 µM. 290,000 tested, 0.78% active. AID 1825
aSyn UTR inh – MLPCN primary screen, SNCA 5' untranslated region; alpha-synuclein 5'UTR reporter, inhibitor activity; inhibition, % (tested at 7.5 µM); AID 1813; 300,000 tested, 0.82% active; in the data active = inhibition above about 60%;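 also: H4 neuroglioblastoma cells stably carrying SNCA 5'UTR luciferase fusion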
APP transl inh – APP translation inhibition; 190,000 tested, 0.82% active; inhibition, % at 2 µM; SH-SY5Y APP 5'UTR-luciferase reporter, luminescence; AID 1285;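 active = inhibition above a set limit, derived from the sample mean plus 3 SD, cut at about 45% in these data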
IEC-6 cytotox cf – IEC-6 cytotoxicity, confirmation assay; shares compounds with IEC-6 cytotox; IEC-6 rat intestinal epithelial viability, luminescence; inhibition, % at 5 µM; 1,900 tested, 63% active
Of the large screens only hits and unclear results are named; the others gave an inactive call (follow-up assays come after a bar, where shown); ! = not confirmed by another sample. Compounds with a hit are over-represented: about 2.1% of the library has one in this group of screens. Rule as the data show it, unless noted: active = inhibition above about 22%; inactive = the rest.

CCn1nc(-c2ccccc2)nc2c(=O)n(C)c(=O)nc1-2	IEC-6 cytotox 99 | IEC-6 cytotox cf 60
O=C(O)c1cccc2nc3ccccc3nc12	IEC-6 cytotox 40 | IEC-6 cytotox cf inactive
c1cncc(C2CCCCN2)c1 (stereo not drawn)	none (no result: APP transl inh)
COc1ccc(-c2nc3ccccc3c(=O)n2-c2ccc(OC)cc2)cc1	none
C=C1[C@@H](C)[C@H]2[C@H](Cc3ccccc3)NC(=O)[C@]23OC(=O)/C=C/[C@H](O)CCC[C@@H](C)C/C=C/[C@H]3[C@@H]1O	BaF3 tox 48, Ba/F3 V617F tox 44, IEC-6 cytotox 87, aSyn UTR inh 109, APP transl inh 54 | IEC-6 cytotox cf 85
COc1cc2c(cc1/C=C/[N+](=O)[O-])OCO2	IEC-6 cytotox 42 | IEC-6 cytotox cf inactive
COC(=O)C(O)(c1ccc(N(C)C)cc1)C(F)(F)F (stereo not drawn)	none
CC(=O)O[C@H]1C(=O)[C@@]2(C)C([C@H](OC(=O)c3ccccc3)[C@]3(O)C[C@H](OC(=O)[C@H](O)[C@@H](NC(=O)Cc4ccccc4)c4ccccc4)C(C)=C1C3(C)C)[C@]1(OC(C)=O)CO[C@@H]1C[C@@H]2O (stereo partly drawn)	IEC-6 cytotox 91, aSyn UTR inh 93 (no result: BaF3 tox, Ba/F3 V617F tox, APP transl inh) | IEC-6 cytotox cf 86
Clc1ccc(N2CC2c2ccncc2)cc1 (stereo not drawn)	none (no result: BaF3 tox, Ba/F3 V617F tox, APP transl inh)
O=c1[nH]c(=O)n(-c2ccccc2F)c(O)c1C=NCCC1=CCCCC1	none
C#CCOc1cc(C2C3=C(COC3=O)Nc3cc4c(cc32)OCO4)ccc1OC (stereo not drawn)	IEC-6 cytotox 78, aSyn UTR inh 78, APP transl inh 92 | IEC-6 cytotox cf 57
CC(C)(C)c1ccc(CSc2cnn(C(C)(C)C)c(=O)c2Cl)cc1	IEC-6 cytotox 30, aSyn UTR inh 101 (no result: BaF3 tox, Ba/F3 V617F tox, APP transl inh) | IEC-6 cytotox cf inactive
CC(=O)O[C@@]12CO[C@@H]1C[C@H](O)[C@@]1(C)C(=O)[C@H](O)C3=C(C)[C@@H](OC(=O)[C@H](O)[C@@H](NC(=O)c4ccccc4)c4ccccc4)C[C@@](O)([C@@H](OC(=O)c4ccccc4)C12)C3(C)C (stereo partly drawn)	IEC-6 cytotox 92, aSyn UTR inh 114 (no result: BaF3 tox, Ba/F3 V617F tox, APP transl inh) | IEC-6 cytotox cf 71
CN1CCCN(C(=O)COc2ccccc2Br)CC1	none (no result: BaF3 tox, Ba/F3 V617F tox, APP transl inh)
COC(=O)c1ccccc1-n1c(C)nc2ccccc2c1=O	none (no result: aSyn UTR inh)
O=C(C(=O)N1CCOCC1)c1cn(Cc2ccccc2F)c2ccccc12	none (no result: BaF3 tox, Ba/F3 V617F tox, APP transl inh)
COc1ccccc1-n1c(O)c(/C=C2\C=Nc3ccccc32)c(=O)[nH]c1=O	none (no result: BaF3 tox, Ba/F3 V617F tox, APP transl inh)
O=P(Nc1ccccc1)(Nc1ccccc1)Oc1cccc(Cl)c1	none
c1cncc(C2Nc3cccc4cccc(c34)N2)c1	IEC-6 cytotox 38! (no result: APP transl inh) | IEC-6 cytotox cf inactive
CN(C)c1ccc(C(=O)c2ccc(N(C)C)cc2)cc1	IEC-6 cytotox 33 (no result: APP transl inh) | IEC-6 cytotox cf 50
CC1CCCCN1Cc1ccc(Cl)nc1 (stereo not drawn)	none
CNc1cc(Cl)c2nonc2c1[N+](=O)[O-]	BaF3 tox 79, Ba/F3 V617F tox 50, IEC-6 cytotox 93, APP transl inh 84 | IEC-6 cytotox cf 37
